From the supplement of paper PMC5919970
Structures can show the parent of a compound that is named as a salt. Whole data set: some 2,000 compounds, median “fractional viability relative to vehicle” near 0.91, cut for the lowest 2% near 0.045. The full list was thinned out, with the lowest values kept by preference.

Tested on: TYKNU
Assay: fractional viability relative to vehicle; TYKNU is a high-grade serous ovarian cancer line; higher = less growth inhibition
Details: 72 h
Summary of the method: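 Drug treatment lasted 72 h, with cells grown at 37 °C in 5% CO2 in RPMI 1640 supplemented with 10% FBS. Beforehand, TYKNU control cells or their lentiCRISPRv2 knockout derivatives had been seeded at 500 cells per well into drug-stamped 384-well plates carrying a ~2100-compound library at 2 or 10 μM, in duplicate. Viability came from Cell Titer Glo luminescence, with averaged duplicate treatment wells normalised to duplicate control wells in the same plate position.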

[1] = 2uM, genotype: DNM1L knockout (sgDNM1L #1)
[2] = 2uM, genotype: sgCTRLA1 (non-targeting control)
[3] = 10uM, genotype: DNM1L knockout (sgDNM1L #1)
[4] = 10uM, genotype: sgCTRLA1 (non-targeting control)

| Structure (SMILES) | fractional viability [1] | fractional viability [2] | fractional viability [3] | fractional viability [4] |
| --- | --- | --- | --- | --- |
| CCOC(=O)c1ccc(NC(=O)O[C@H]2[C@H](OC(=O)Nc3ccc4c(c3)OCO4)[C@@H](OC(=O)Nc3ccc4c(c3)OCO4)[C@@H](OC)O[C@@H]2CO)cc1 | 0.821 | 1.04 | 0.616 | 0.615 |
| CCCCCCCCC/C(=C\C1=C(C)C(=O)C(OC)=C(OC)C1=O)C(=O)O | 0.847 | 0.878 | 0.855 | 0.701 |
| Cn1sc(=O)n(Cc2ccccc2)c1=O | 0.797 | 0.735 | 0.0256 | 0.00748 |
| Cc1ccc(-n2sc(=O)n(Cc3ccc(F)cc3)c2=O)cc1 | 0.995 | 1.11 | 0.469 | 0.618 |
| O=C(NC[C@H](O)CN1CCc2ccccc2C1)c1cc(NC2COC2)ncn1 | 0.764 | 0.899 | 0.604 | 0.662 |
| Nc1ccc(-c2ccc3ncc4ccc(=O)n(-c5cccc(C(F)(F)F)c5)c4c3c2)cn1 [Torin 2] | 0.125 | 0.114 | 0.114 | 0.0945 |
| COc1ccc(-c2ccc3ncc4c(c3c2)n(-c2ccc(N3CCNCC3)c(C(F)(F)F)c2)c(=O)n4C)cn1 | 0.0297 | 0.0315 | 0.0158 | 0.0115 |
| O=C(Nc1ccc(OC(F)(F)F)cc1)c1sccc1NCc1ccnc2ccccc12 | 0.926 | 0.906 | 0.215 | 0.181 |
| CN1CCN(c2c(F)cc3c(=O)c(C(=O)O)cn4c3c2OCN4C)CC1 [Marbofloxacin] | 1.13 | 1.21 | 0.971 | 1.01 |
| Cc1c(C(=O)NN2CCCCC2)nn(-c2ccc(Cl)cc2Cl)c1-c1ccc(Cl)cc1 [Rimonabant] | 1.11 | 1.01 | 0.575 | 0.753 |
| CNC(=O)c1ccc(Nc2ncc(C(F)(F)F)c(NCc3nccnc3N(C)S(C)(=O)=O)n2)cc1 | 0.702 | 0.772 | 0.213 | 0.179 |
| CC(C)(O)c1ccccc1CC[C@@H](SCC1(CC(=O)O)CC1)c1cccc(/C=C/c2ccc3ccc(Cl)cc3n2)c1 [Montelukast Sodium] | 0.809 | 1.13 | 0.762 | 1.05 |
| CCS(=O)(=O)Nc1ccc2c(c1)/C(=C(/Nc1ccc(CN3CCCCC3)cc1)c1ccccc1)C(=O)N2 [Hesperadin] | 0.316 | 0.329 | 0.0548 | 0.0381 |
| COC(=O)c1ccc2c(c1)NC(=O)/C2=C(\Nc1ccc(N(C)C(=O)CN2CCN(C)CC2)cc1)c1ccccc1 [Nintedanib (BIBF 1120)] | 0.903 | 0.889 | 0.152 | 0.147 |
| CN(C)Cc1cccc(N/C(=C2\C(=O)Nc3cc(C(N)=O)ccc32)c2ccccc2)c1 | 1.01 | 0.992 | 1.05 | 0.912 |
| CC#CCn1c(N2CCC[C@@H](N)C2)nc2c1c(=O)n(Cc1nc(C)c3ccccc3n1)c(=O)n2C [Linagliptin] | 1.22 | 1.14 | 0.918 | 0.986 |
| NC(=O)c1cn(Cc2c(F)cccc2F)nn1 [Rufinamide] | 0.992 | 1.08 | 1.07 | 1.04 |
| Cc1cc(C)nc(NS(=O)(=O)c2ccc(NC(=S)NC(=O)COc3ccc(Br)cc3Cl)cc2)n1 | 1.05 | 1.04 | 0.706 | 1.08 |
| CN1CCN(c2ccc(Nc3cc(-c4cccc(-n5ccc6cc(C7CC7)cc(F)c6c5=O)c4CO)cn(C)c3=O)nc2)CC1 | 0.836 | 0.97 | 0.114 | 0.182 |
| CCOC(=O)[C@@H](N)Cc1ccc(-c2cc(O[C@H](c3ccc(Cl)cc3-n3ccc(C)n3)C(F)(F)F)nc(N)n2)cc1 [Telotristat Etiprate (LX 1606 Hippurate)] | 0.777 | 1.1 | 0.0468 | 0.12 |

| Structure (SMILES) | fractional viability [1] | fractional viability [2] | fractional viability [3] | fractional viability [4] |
| --- | --- | --- | --- | --- |
| COC(=O)[C@H](Cc1ccccc1)NC(=O)[C@@H](N)CC(=O)O [Aspartame] | 1.02 | 1.15 | 0.941 | 0.985 |
| COC[C@H](NC(=O)c1cnc(C)s1)C(=O)N[C@@H](COC)C(=O)N[C@@H](Cc1ccccc1)C(=O)[C@@]1(C)CO1 [Oprozomib (ONX 0912)] | 0.0658 | 0.0656 | 0.055 | 0.0445 |
| CC(NC(=O)C(Cc1ccccc1)NC(=O)OCc1ccccc1)C(=O)CF (configuration not stated) | 0.85 | 0.869 | 0.793 | 0.606 |
| CC(C)C[C@H](NC(=O)[C@H](CCc1ccccc1)NC(=O)CN1CCOCC1)C(=O)N[C@@H](Cc1ccccc1)C(=O)N[C@@H](CC(C)C)C(=O)[C@@]1(C)CO1 [Carfilzomib (PR-171)] | 0.0773 | 0.0587 | 0.0559 | 0.057 |
| CC(C)C[C@H](NC(=O)[C@H](Cc1ccccc1)NC(=O)c1cnccn1)B(O)O [Bortezomib (PS-341)] | 0.1 | 0.0838 | 0.101 | 0.0762 |
| COc1ccc(C[C@H](NC(=O)[C@H](C)NC(=O)CN2CCOCC2)C(=O)N[C@@H](Cc2ccccc2)C(=O)[C@@]2(C)CO2)cc1 | 0.0589 | 0.0514 | 0.0565 | 0.0416 |
| C[C@@]1(C(=O)Nc2ccc(F)nc2)CCCN1c1nc(Nc2cc(C3CC3)n[nH]2)c2cccn2n1 | 0.561 | 0.689 | 0.282 | 0.252 |
| O=C(N/N=C/c1cc(O)c(O)cc1O)c1cc2ccccc2cc1O [Dyngo-4a] | 0.912 | 1.05 | 0.857 | 0.867 |
| Oc1ccc(Cc2nc3c(Cc4ccccc4)nc(-c4ccc(O)cc4)cn3c2O)cc1 [Coelenterazine] | 0.928 | 1.05 | 0.977 | 0.839 |
| O=C1N=C(O)NC1(c1ccccc1)c1ccccc1 [Phenytoin sodium] | 1.03 | 1.09 | 0.864 | 1.04 |
| CCc1cc(Nc2nccc(-c3c(-c4ccc(OC)c(C(=O)Nc5c(F)cccc5F)c4)nc4ccccn34)n2)c(OC)cc1N1CCC(N2CCN(S(C)(=O)=O)CC2)CC1 | 1.12 | 1.04 | 0.72 | 0.915 |
| CC(O)c1cc(C(=O)N[C@@H](C)Cn2ccc(-c3ccc(C#N)c(Cl)c3)n2)n[nH]1 (some centres not stated) | 0.762 | 0.897 | 0.94 | 0.769 |
| CN(C)Cc1c(C(=O)NCCOc2ccc(C(=O)NO)cc2)oc2ccccc12 | 0.184 | 0.244 | 0.0877 | 0.133 |
| COc1cccc(-n2c(=O)[nH]c3cc(Cl)n(-c4ccc(-c5cccc(OC)c5O)cc4)c3c2=O)c1 | 0.844 | 1.02 | 0.857 | 0.918 |
| COc1ccc2[nH]cc(/C=C3\C(=O)Nc4ccc(NC(=O)CCN5CCCCC5)cc43)c2c1 | 0.761 | 0.929 | 0.809 | 0.795 |
| CN1CCN(C(=O)c2cc3cc(Cl)ccc3[nH]2)CC1 | 1.13 | 1.23 | 0.961 | 1.16 |
| CN1CCCN(C(=O)c2cccc(-c3ccc(/C=C4/C(=O)Nc5ccc(Cl)cc54)o3)c2)CC1 | 0.0585 | 0.0575 | 0.0139 | 0.00867 |
| O=C(Nc1nc2cccc(-c3ccc(CN4CCS(=O)(=O)CC4)cc3)n2n1)C1CC1 [Filgotinib (GLPG0634)] | 0.73 | 0.849 | 0.493 | 0.573 |
| CC(=O)OCOC(=O)CN(CC(=O)OCOC(C)=O)c1ccccc1OCCOc1ccccc1N(CC(=O)OCOC(C)=O)CC(=O)OCOC(C)=O | 0.391 | 0.569 | 0.0416 | 0.0639 |
| CC(=O)Oc1ccccc1C(=O)O [Aspirin] | 0.863 | 1.09 | 1.01 | 1.05 |

| Structure (SMILES) | fractional viability [1] | fractional viability [2] | fractional viability [3] | fractional viability [4] |
| --- | --- | --- | --- | --- |
| O=C(NNc1nc2cc(F)ccc2n2cccc12)c1cnccn1 | 0.358 | 0.282 | 0.269 | 0.247 |
| Nc1c(CC(=O)O)cccc1C(=O)c1ccc(Br)cc1 [Bromfenac Sodium] | 0.888 | 1.1 | 0.801 | 1.05 |
| Cc1[nH]c(/C=C2\C(=O)Nc3ccccc32)c(C)c1CCC(=O)O [TSU-68 (SU6668, Orantinib)] | 0.962 | 1.11 | 0.869 | 1.02 |
| CCN(CC)CCNC(=O)c1c(C)[nH]c(/C=C2\C(=O)Nc3ccc(F)cc32)c1C [Sunitinib Malate] | 0.853 | 0.819 | 0.169 | 0.122 |
| CCN(CC)CCNC(=O)c1c(C)[nH]c(/C=C2\C(=O)Nc3ccc(F)cc32)c1C [Sunitinib] | 0.544 | 0.67 | 0.0734 | 0.0439 |
| CCN(CC)CCNC(=O)c1ccc(N)cc1 [Procainamide HCl] | 0.791 | 1 | 0.633 | 0.929 |
| O=C(c1ccc(F)c(F)c1Nc1ccc(I)cc1F)N1CC(O)([C@@H]2CCCCN2)C1 [Cobimetinib (GDC-0973, RG7420)] | 0.814 | 1.03 | 0.942 | 0.846 |
| Nc1ccc2ncnc(NCCc3ccc(Oc4ccccc4)cc3)c2c1 | 0.604 | 0.444 | 0.596 | 0.43 |
| COc1cc(/C=C/C(=O)N2CCC=CC2=O)cc(OC)c1OC [Piperlongumine] | 0.302 | 0.319 | 0.0446 | 0.0292 |
| COc1cc(/C=C/C(=O)N2CCN(CC(=O)N3CCCC3)CC2)cc(OC)c1OC [Cinepazide maleate] | 1.08 | 0.973 | 1.1 | 1.02 |
| COc1ccc(/C=C\c2cc(OC)c(OC)c(OC)c2)cc1O [Combretastatin A4] | 0.11 | 0.122 | 0.111 | 0.073 |
| COc1ccc2cc(OCC3(C(=O)O)CN(C(=O)c4ccc(F)cc4)C3)ccc2c1 | 0.822 | 1.12 | 0.788 | 1.11 |
| COCCOc1ccc2c(c1)ncn2-c1ccc2cccc(N3CCC(N)CC3)c2n1 | 0.892 | 0.893 | 0.13 | 0.139 |
| Cc1cc(C)c(CNC(=O)c2cc(-c3ccc(N4CCN(C)CC4)nc3)cc3c2c(C)cn3C(C)C)c(=O)[nH]1 | 0.782 | 1.03 | 0.669 | 0.609 |
| O=C(NC1CC1)c1cc(-c2cccs2)on1 [Isoxazole 9 (ISX-9)] | 0.927 | 0.844 | 0.795 | 0.662 |
| CC(CNC(=O)c1cccnc1)NC(=O)c1cccnc1 (configuration not stated) [Nicaraven] | 0.754 | 1.07 | 0.726 | 0.99 |
| CCCS(=O)(=O)Nc1ccc(F)c(C(=O)c2c[nH]c3ncc(-c4ccc(Cl)cc4)cc23)c1F [Vemurafenib (PLX4032, RG7204)] | 1.05 | 1.26 | 0.823 | 0.974 |
| COc1ncc(-c2ccc3nccc(-c4ccnnc4)c3c2)cc1NS(=O)(=O)c1ccc(F)cc1F | 0.446 | 0.184 | 0.0665 | 0.0352 |
